In the library only some 18% were active in any assay of this set; here they are far more common.
TDP1 block = blocks human tyrosyl-DNA phosphodiesterase 1; recombinant TDP1, AlphaScreen DNA substrate cleavage; Q9NUW8; 350,000 compounds, 0.28% hits; Potency, µM (highest dose often 130 µM), without a hit: at the highest dose activity change, negative = inhibition, usual class: inhibitors; note: potency is the fitted concentration of half-maximal effect; % is set by controls: 0 for no effect and ±100 for the full control effect; nearly all actives have a fitted effect of over 40% in size
Target sequence (Q9NUW8 whole entry, looked up): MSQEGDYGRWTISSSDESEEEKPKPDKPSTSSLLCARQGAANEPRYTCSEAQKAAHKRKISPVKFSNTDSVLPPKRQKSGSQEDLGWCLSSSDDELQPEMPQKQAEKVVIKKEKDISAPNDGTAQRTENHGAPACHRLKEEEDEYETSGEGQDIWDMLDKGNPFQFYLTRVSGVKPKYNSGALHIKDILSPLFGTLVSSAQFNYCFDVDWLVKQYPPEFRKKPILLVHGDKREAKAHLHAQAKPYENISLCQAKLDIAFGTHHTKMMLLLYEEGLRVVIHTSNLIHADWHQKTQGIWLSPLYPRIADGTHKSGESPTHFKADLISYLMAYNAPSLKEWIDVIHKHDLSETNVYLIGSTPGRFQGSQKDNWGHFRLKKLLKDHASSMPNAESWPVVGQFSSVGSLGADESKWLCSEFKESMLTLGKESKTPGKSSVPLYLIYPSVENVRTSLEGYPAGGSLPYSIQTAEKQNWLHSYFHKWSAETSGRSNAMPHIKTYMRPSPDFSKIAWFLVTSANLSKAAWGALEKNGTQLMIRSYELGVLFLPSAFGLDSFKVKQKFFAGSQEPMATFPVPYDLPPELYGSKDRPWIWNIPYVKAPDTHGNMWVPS
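Enzyme-compound mixtures sat 15 min at room temperature, followed by a 5 min reaction with 15 nM final substrate and 10 min with AlphaScreen beads. Recombinant human Tdp1 was used at 1 nM final.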
HepG2 viability = counter-screen for TGF-b inhibitors: cytotoxicity in HepG2 cells | HepG2 CAGA-GFP viability, ATP luminescence, 18 h | Potency, µM (series often up to 46.1 µM), inactives show top-dose activity change, negative = cytotoxicity, hits mostly cytotoxic | 410,000 compounds, 0.76% hits | AID 588856; note: potency is the fitted concentration of half-maximal effect
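CellTiter-Glo luminescence gave cytotoxicity after 18 hours at 37 degrees C. The cells were HepG2 CAGA-GFP in 1% FBS DMEM, stimulated with 500 pg/mL TGF-beta after compound addition. %Activity was normalised to no-cell wells (complete cell-killing) and DMSO (no toxicity), and curves were fitted and classified.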
TDP1 cell noCPT = qHTS for Inhibitors of human tyrosyl-DNA phosphodiesterase 1 (TDP1): qHTS in cells in absence of CPT; DT40 Tdp1-/- hTDP1 cells, no CPT, ATP luminescence, 48 h; Potency, µM (series often up to 46.2 µM), inactives show at the top dose activity change, negative = growth inhibition, usual class: inhibitors; 420,000 compounds, 15% hits; AID 686978, 2013; note: potency is the fitted concentration of half-maximal effect; % is set by controls: 0 for no effect and ±100 for the full control effect; nearly all actives have a fitted effect of over 55% in size
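Luminescent ATP content (CellTiter-Glo) served as the growth readout. Knockout chicken DT40 cells expressing human TDP1 were exposed to compounds without camptothecin for a minimum 48 hr at 37 °C.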
TDP1 cell CPT = growth inhibition of DT40 Tdp1-/-;hTDP1 cells with camptothecin (screen for TDP1 inhibitors). chicken DT40 Tdp1-/-;hTDP1 cells + 20 nM CPT, ATP luminescence, 48 h. 420,000 compounds, 12% hits. AID 686979. Potency, µM (titrated, usually from 46.2 µM), inactives show top-dose activity change, negative = growth inhibition, usual class: inhibitors; note: potency is the fitted concentration of half-maximal effect; % is set by controls: 0 for no effect and ±100 for the full control effect; nearly all actives have a fitted effect of over 55% in size
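Chicken DT40 Tdp1-/- cells complemented with human TDP1, 400 cells/well, exposed to compounds plus 20 nM camptothecin for at least 48 h at 37 C; viability read as ATP content by CellTiter-Glo luminescence.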
TGFb SMAD3 inh = TGF-b pathway inhibition | HepG2 CAGA-GFP TGF-b/SMAD3 reporter, GFP fluorescence, 18 h; TGF-beta stimulated, 500 pg/mL final | Potency, µM (top dose mostly 46.1 µM), for the others: top-dose activity, negative = inhibition, actives largely listed as inhibitors | 410,000 compounds, 1.2% hits; note: potency is the fitted concentration of half-maximal effect; % is set by controls: 0 for no effect and ±100 for the full control effect; nearly all actives have a fitted effect of over 65% in size
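Smad-responsive CAGA-GFP expression was quantified in HEPG2 cells exposed to compounds and 500 pg/mL final TGF-beta for 18 h at 37 degrees C; unstimulated wells defined full inhibition.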
IL-1B inflam inh = inflammasome signaling inhibition, IL-1 beta readout | activity change, % at 57.5 µM | AID 743279 | THP-1 LPS/ATP IL-1B secretion, AlphaLISA, 16 h; active compounds read low | 360,000 compounds, 4.7% hits; in the data active = activity change below about -50%; inconclusive = mostly about -30% to -49%; note: % is set by controls: 0 for no effect and ±100 for the full control effect
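Secreted IL-1B measured by AlphaLISA bead assay after 16 h compound exposure of THP-1 cells; compounds (final up to 57.5 uM) added 1 h before LPS (250 ng/mL) and ATP (1.25 mM) stimulation; lower signal means less secretion.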
The depositor's hits bear a star; ? = inconclusive; / = not tested or not shown; ! = a repeat was not active; [ ] = remark or other dose. Unless noted, calls come from the whole dose curve; as a rule, active = well fitted curve in the direction sought with a large enough effect; inconclusive = small, poorly fitted or top-dose-only effect, or another doubt; inactive = no such curve, though single readings can be large; an effect the other way counts as inactive or inconclusive.

SMILES	TDP1 block	HepG2 viability	TDP1 cell noCPT	TDP1 cell CPT	TGFb SMAD3 inh	IL-1B inflam inh
CC1=C(C(N)=O)S(=O)(=O)c2ccccc21	6.2%	7.8%	?	?	7.2%	3.7
Cc1ccccc1C1CC(c2ccc(F)cc2)Nc2nc(N)nn21 (stereo not drawn)	2.6%	-16.4%	?	20.6µM*	-5.6%	-0.4
COc1ccccc1NC(=O)C1CCCN(c2ncnc3onc(-c4ccc(F)cc4)c23)C1 (stereo not drawn)	6.6%	-30.2%	16.4µM*	?	-10.6%	/
O=C(CCC1N=C2c3ccccc3N=C(SCc3cccc(F)c3)N2C1=O)NCCc1ccccc1 (stereo not drawn)	1.5%	-0.1%	?	20.6µM*	?	/
O=C(Nc1cccc(C(=O)OCc2cc(=O)n3c4c(sc3n2)CCCC4)c1)c1ccccc1	8.8%	9.1%	16.4µM*	?	14.8%	/
CCOc1ccc(CN(C)C(C)C(=O)Nc2ccc([N+](=O)[O-])cc2Cl)cc1OC (stereo not drawn)	5.3%	0.0%	?	16.4µM*	-12.4%	23.9
COc1ccc(S(=O)(=O)N2CCC(C(=O)NCC3CC3)CC2)cc1	/	-6.8%	-3.7%	-6.4%	0.5%	2.5
CCN1CCN(C(c2cccc(F)c2)c2c(O)cc(C)n(Cc3ccco3)c2=O)CC1 (stereo not drawn)	5.4%	-0.7%	4.3%	7.8%	22.7%	/
Cc1cccc(C)c1NC(=O)C(c1ccnc2ccccc12)N1CCN(C)CC1 (stereo not drawn)	/	/	18.4µM*	?	/	31.4
Cc1cc(C)cc(NS(=O)(=O)c2ccc3c(c2)CCCN3C(=O)C2CCC2)c1	-2.2%	-34.3%	20.6µM*	23.1µM*	?	/
O=C(Nc1ccccc1Cl)c1cc(C2CCCN(C(=O)CCCc3ccccc3)C2)on1 (stereo not drawn)	/	-25.8%	?	-25.9%	0.3%	-21.0
O=C(Cc1ccc([N+](=O)[O-])cc1)Nc1cc(C(F)(F)F)cc(C(F)(F)F)c1	1.3%	-20.9%	6.51µM*	4.11µM*	-51.9%	/
O=C(O)CCNC1C=CS(=O)(=O)C1 (stereo not drawn)	2.5%	-0.5%	3.2%	-22.2%	1.7%	6.9
CC1=C(C(=O)N2CCOCC2)CC(CC(=O)NC(c2ccccc2)c2ccccc2)C(=O)N1Cc1ccc(C(C)(C)C)cc1 (stereo not drawn)	/	21.5%	16.4µM*	?	?	-19.4
COc1ccc(C(C)=O)cc1Cn1c(C)c(C(=O)NCc2cccc(C(F)(F)F)c2)sc1=O	/	-1.6%	?	?	?	-22.2
COc1ccccc1-c1ccnc(-n2ncc(C(=O)N3CCCCC3c3cccnc3)c2C)n1 (stereo not drawn)	/	/	-12.7%	12.6%[9.04 µM]	/	/
CCc1ccc(C(=O)c2cn(CC(=O)Nc3cc(C)ccc3C)c3nc(C)ccc3c2=O)cc1	2.6%	-6.8%	-13.2%	-13.3%	-2.6%	/
O=C1c2c(O)cc(O)cc2O[C@H](c2ccc(O)c(O)c2)C1O (stereo partly drawn)	4.3%	/	/	/	/	/
COc1ccc(/C=C(/C#N)c2nc(-c3cc4ccccc4oc3=O)cs2)cc1	-0.4%[12.3 µM]	1.5%	14.6µM*	?	-14.4%	/
CC1CCN(C(=O)CSc2nnc(-c3ccc(S(=O)(=O)N4CCOCC4)cc3)n2C)CC1	0.0%	-13.2%	-11.8%	-23.2%	1.5%	16.3
CC(C)c1nc(CN(C)C(=O)N[C@H](C(=O)N[C@@H](Cc2ccccc2)C[C@H](O)[C@H](Cc2ccccc2)NC(=O)OCc2cncs2)C(C)C)cs1	-2.0%	/	21.1µM*!	16.8µM*!	/	/
Cc1ccc(CNC(=O)CCCn2c(=O)c3ccccc3n(Cc3ccc(Cl)cc3)c2=O)cc1	0.0%[12.3 µM]	-8.3%	-25.9%	-8.2%	10.2%	/

Screens from PubChem.
